Measured values taken from PubChem BioAssay AID1159580 (chemical genetic matrix, 2015).
In all, about 5,500 compounds went through this assay and about 2,000 (36%) were called active. Another 18% or so got no clear call; they are omitted. Cut-off read from the data, not from the text of the source: active = normalized growth mostly below about 0.91 (no sharp cut-off); inconclusive = no clear call, values can overlap the other calls; inactive = mostly above about 0.92. Some of the results follow.

Assay: chemical genetic growth profiling, strain panel (AID 1159580);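 note: tested at 20 µM; growth read once vehicle control cultures reached saturation at 30 °C; 1 = growth at the plate median or of vehicle wells; lower values mean less growth of the strain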
Settings: S. cerevisiae deletion strains, growth OD

Measured: normalized growth

COc1ccc(-c2coc3cc(O)ccc3c2=O)c(OC)c1
inactive: locus YAL013W, strain DEP1, stronger effect = lower value 1.01 | locus YAL021C, strain ccr4, stronger effect = lower value 0.995 | locus YAL026C, strain drs2, stronger effect = lower value 1.01 | locus YAL030W, strain snc1, stronger effect = lower value 1 | locus YBL061C, strain skt5, stronger effect = lower value 0.996 | locus YBR009C, strain hhf1, stronger effect = lower value 1.01 | locus YBR021W, strain FUR4, stronger effect = lower value 0.887 | locus YBR023C, strain chs3, stronger effect = lower value 1.01 | locus YBR171W, strain sec66, stronger effect = lower value 1.01 | locus YBR229C, strain ROT2, stronger effect = lower value 1 | locus YBR231C, strain swc5, stronger effect = lower value 0.982 | locus YBR279W, strain paf1, stronger effect = lower value 1.01 | locus YCL011C, strain gbp2, stronger effect = lower value 1.03 | locus YCL016C, strain dcc1, stronger effect = lower value 1.01 | locus YCL029C, strain bik1, stronger effect = lower value 1.01 | locus YCL069W, strain vba3, stronger effect = lower value 1.01 | locus YCR088W, strain abp1, stronger effect = lower value 1 | locus YDL005C, strain med2, stronger effect = lower value 1 | locus YDL035C, strain GPR1, stronger effect = lower value 1 | locus YDL040C, strain nat1, stronger effect = lower value 1 | locus YDL074C, strain BRE1, stronger effect = lower value 1.02 | locus YDL101C, strain DUN1, stronger effect = lower value 1 | locus YDL185W, strain tfp1, stronger effect = lower value 0.994 | locus YDL192W, strain arf1, stronger effect = lower value 0.99 | locus YDR001C, strain nth1, stronger effect = lower value 1 | locus YDR069C, strain doa4, stronger effect = lower value 0.982 | locus YDR101C, strain arx1, stronger effect = lower value 0.982 | locus YDR137W, strain rgp1, stronger effect = lower value 0.995 | locus YDR159W, strain sac3, stronger effect = lower value 0.976 | locus YDR162C, strain NBP2, stronger effect = lower value 0.937 | locus YDR195W, strain ref2 0.974 | locus YDR297W, strain sur2, stronger effect = lower value 0.995 | locus YDR318W, strain mcm21, stronger effect = lower value 1 | locus YDR334W, strain swr1, stronger effect = lower value 0.994 | locus YDR335W, strain msn5, stronger effect = lower value 1.02 | locus YDR388W, stronger effect = lower value 1 | locus YDR392W, strain spt3, stronger effect = lower value 0.951 | locus YDR502C, strain sam2, stronger effect = lower value 1 | locus YEL003W, strain gim4, stronger effect = lower value 0.985 | locus YEL037C, strain rad23, stronger effect = lower value 1.01 | locus YEL061C, strain CIN8 (second series), stronger effect = lower value 1 | locus YEL061C, strain CIN8, stronger effect = lower value 1 | locus YER015W, strain faa2, stronger effect = lower value 1.02 | locus YER016W, strain bim1, stronger effect = lower value 0.999 | locus YER110C, stronger effect = lower value 1.03 | locus YER111C, strain swi4, stronger effect = lower value 0.999 | locus YER155C, strain BEM2 (second series), stronger effect = lower value 0.977 | locus YER155C, strain BEM2, stronger effect = lower value 1.01 | locus YER167W, strain BCK2, stronger effect = lower value 1.01 | locus YFR010W, strain ubp6, stronger effect = lower value 0.984 | locus YGL078C, strain dbp3, stronger effect = lower value 0.988 | locus YGL086W, strain mad1, stronger effect = lower value 0.991 | locus YGL167C, strain pmr1, stronger effect = lower value 1.01 | locus YGL173C, strain kem1, stronger effect = lower value 0.997 | locus YGL227W, strain vid30, stronger effect = lower value 0.992 | locus YGL240W, strain doc1, stronger effect = lower value 0.972 | locus YGL248W, strain PDE1, stronger effect = lower value 1 | locus YGL253W, strain hxk2, stronger effect = lower value 0.981 | locus YGR135W, strain pre9, stronger effect = lower value 0.993 | locus YGR229C, strain SMI1, stronger effect = lower value 0.97 | locus YGR252W, strain gcn5, stronger effect = lower value 1.01 | locus YHR013C, strain ard1, stronger effect = lower value 1.01 | locus YHR027C, strain rpn1, stronger effect = lower value 1 | locus YHR030C, strain SLT2, stronger effect = lower value 1.01 | locus YHR079C, strain IRE1 (second series), stronger effect = lower value 1.01 | locus YHR094C, strain hxt1, stronger effect = lower value 0.995 | locus YHR129C, strain ARP1, stronger effect = lower value 1.02 | locus YHR142W, strain chs7, stronger effect = lower value 0.999 | locus YHR200W, strain rpn10, stronger effect = lower value 1 | locus YIL066C, strain RNR3, stronger effect = lower value 0.994 | locus YIL073C, strain SPO22, stronger effect = lower value 1.02 | locus YIL125W, strain kgd1, stronger effect = lower value 0.996 | locus YIR030C, strain dcg1, stronger effect = lower value 0.999 | locus YJL092W, strain hpr5, stronger effect = lower value 1 | locus YJL095W, strain BCK1 (second series), stronger effect = lower value 1 | locus YJL095W, strain BCK1, stronger effect = lower value 0.976 | locus YJL115W, strain asf1, stronger effect = lower value 1.01 | locus YJL129C, strain trk1, stronger effect = lower value 1.03 | locus YJL134W, strain LCB3, stronger effect = lower value 1.01 | locus YJL154C, strain vps35, stronger effect = lower value 1 | locus YJL164C, strain tpk1, stronger effect = lower value 1.01 | locus YJL166W, strain qcr8, stronger effect = lower value 0.995 | locus YJL168C, strain set2, stronger effect = lower value 1.02 | locus YJL187C, strain SWE1 (second series), stronger effect = lower value 0.998 | locus YJL187C, strain SWE1, stronger effect = lower value 1.02 | locus YJR043C, strain POL32, stronger effect = lower value 0.999 | locus YJR075W, strain HOC1, stronger effect = lower value 0.994 | locus YKL009W, strain mrt4, stronger effect = lower value 1.04 | locus YKL068W, stronger effect = lower value 1.01 | locus YKL085W, strain MDH1 (second series), stronger effect = lower value 0.996 | locus YKL085W, strain MDH1, stronger effect = lower value 0.996 | locus YKL160W, strain elf1, stronger effect = lower value 1.02 | locus YKL190W, strain CNB1, stronger effect = lower value 1 | locus YKR001C, strain vps1, stronger effect = lower value 0.973 | locus YKR026C, strain gcn3, stronger effect = lower value 1 | locus YKR091W, strain srl3, stronger effect = lower value 1.01 | locus YLL001W, strain dnm1, stronger effect = lower value 0.963 | locus YLL026W, stronger effect = lower value 1 | locus YLL041C, strain sdh2, stronger effect = lower value 1.01 | locus YLR027C, strain aat2, stronger effect = lower value 1.01 | locus YLR039C, strain RIC1, stronger effect = lower value 0.976 | locus YLR058C, strain SHM2, stronger effect = lower value 1.01 | locus YLR102C, strain apc9, stronger effect = lower value 1 | locus YLR221C, strain rsa3, stronger effect = lower value 1 | locus YLR258W, strain gsy2, stronger effect = lower value 1.01 | locus YLR262C, strain YPT6 (second series), stronger effect = lower value 0.995 | locus YLR262C, strain YPT6, stronger effect = lower value 0.989 | locus YLR268W, strain sec22, stronger effect = lower value 0.991 | locus YLR320W, strain mms22, stronger effect = lower value 1 | locus YLR330W, strain CHS5, stronger effect = lower value 1.02 | locus YLR342W, strain FKS1 (second series), stronger effect = lower value 1.03 | locus YLR342W, strain FKS1, stronger effect = lower value 1.02 | locus YLR357W, strain rsc2, stronger effect = lower value 0.98 | locus YLR370C, strain arc18, stronger effect = lower value 1 | locus YLR371W, strain rom2, stronger effect = lower value 0.998 | locus YLR384C, strain iki3, stronger effect = lower value 0.998 | locus YLR418C, strain cdc73, stronger effect = lower value 0.971 | locus YML016C, strain PPZ1, stronger effect = lower value 1 | locus YML032C, strain rad52, stronger effect = lower value 1.01 | locus YML120C, strain ndi1, stronger effect = lower value 1.02 | locus YML124C, strain tub3, stronger effect = lower value 1 | locus YMR058W, strain fet3, stronger effect = lower value 1 | locus YMR078C, strain ctf18, stronger effect = lower value 1.01 | locus YMR125W, strain sto1, stronger effect = lower value 1.01 | locus YMR129W, stronger effect = lower value 1.01 | locus YMR205C, strain PFK2, stronger effect = lower value 1.01 | locus YMR223W, strain ubp8, stronger effect = lower value 1.01 | locus YMR231W, strain pep5, stronger effect = lower value 1.01 | locus YMR307W, strain GAS1, stronger effect = lower value 0.901 | locus YNL067W, strain RPL9B, stronger effect = lower value 0.984 | locus YNL071W, strain lat1, stronger effect = lower value 1.01 | locus YNL128W, strain TEP1, stronger effect = lower value 1 | locus YNL209W, strain ssb2, stronger effect = lower value 1.01 | locus YNL233W, strain BNI4, stronger effect = lower value 0.993 | locus YNL248C, strain rpa49, stronger effect = lower value 1 | locus YNL250W, strain rad50, stronger effect = lower value 1.01 | locus YNL271C, strain bni1, stronger effect = lower value 0.992 | locus YNL298W, strain CLA4, stronger effect = lower value 1.01 | locus YNL307C, strain MCK1, stronger effect = lower value 1.01 | locus YNL322C, strain KRE1 (second series), stronger effect = lower value 1.01 | locus YNR049C, strain mso1, stronger effect = lower value 1.01 | locus YNR052C, strain pop2, stronger effect = lower value 1.01 | locus YOL012C, strain htz1 0.93 | locus YOL147C, strain pex11, stronger effect = lower value 0.998 | locus YOR001W, strain rrp6, stronger effect = lower value 0.998 | locus YOR061W, strain CKA2, stronger effect = lower value 1 | locus YOR069W, strain VPS5, stronger effect = lower value 1.01 | locus YOR070C, strain gyp1, stronger effect = lower value 1.01 | locus YOR080W, strain dia2, stronger effect = lower value 1 | locus YOR083W, strain WHI5, stronger effect = lower value 1.02 | locus YOR106W, strain vam3, stronger effect = lower value 1.03 | locus YOR136W, strain idh2, stronger effect = lower value 0.997 | locus YOR144C, strain elg1, stronger effect = lower value 0.988 | locus YOR184W, strain ser1, stronger effect = lower value 0.952 | locus YOR265W, strain rbl2, stronger effect = lower value 1.01 | locus YOR270C, strain vph1, stronger effect = lower value 0.959 | locus YOR290C, strain snf2, stronger effect = lower value 1.02 | locus YOR316C, strain cot1, stronger effect = lower value 1.01 | locus YPL051W, strain arl3, stronger effect = lower value 1.01 | locus YPL055C, strain LGE1, stronger effect = lower value 0.971 | locus YPL078C, strain atp4, stronger effect = lower value 1.03 | locus YPL106C, strain sse1, stronger effect = lower value 1.01 | locus YPL240C, strain hsp82, stronger effect = lower value 1.01 | locus YPL241C, strain CIN2, stronger effect = lower value 0.992 | locus YPR119W, strain clb2, stronger effect = lower value 1.01 | locus YPR141C, strain kar3, stronger effect = lower value 1 | locus YPR163C, strain tif3, stronger effect = lower value 0.999 | locus YPR167C, strain met16, stronger effect = lower value 1.01 | strain wtn01, stronger effect = lower value 1.01
